# Results published in PubChem BioAssay (Tox21).
# Inconclusive results are not listed. A call without a number means that no potency is given here. A number with no mark means an inactive call. Active and inactive are the calls of the source. Calls come from the whole dose curve; as a rule, active = well fitted inhibition curve with a large enough effect in the signal ratio in the repeat runs (not every such curve was filed as active); inconclusive = weak or mixed curves, or effect the other way; inactive = flat fitted curve, though single readings scatter; the % refers to the signal ratio.
# Assay: cAMP Responsive Elements (CRE) small molecule antagonists, cell-based qHTS assay (AID 1963591)
# Conditions: CRE-bla HEK293T, beta-lactamase FRET ratio; series mostly up to 92.4 µM
# Excerpt: U.S. Tox21 Program National Center for Advancing Translational Sciences [NCATS] Division of Preclinical Innovation [DPI] U.S. Environmental Protection Agency [EPA] National Institutes of Environmental Health Sciences [NIEHS] National Toxicology Program [NTP] U.S. Food and Drug Administration [FDA] Tox21 Assay Overview: CREB (cyclic-AMP Responsive Element Binding Protein) is a cellular transcription factor. It binds to certain DNA sequences called cAMP Responsive Elements (CRE) and regulates the transcription of the genes. […] This cell line can be used to find agonists/antagonists of the cyclic AMP signaling pathway. The activation of the report gene under culture conditions can be detected by fluorescence intensity. This cell line has been used to screen the Tox21 10K compound library to […].
# Tox21 Assay Protocol Summary: CRE-bla Hek 293T cells were suspended in assay medium (DMEM containing 10% dialyzed FBS, 0.1 mM NEAA, 1 mM sodium pyruvate and 25 mM HEPES) and dispensed at 2,000 cells/4 uL /well into 1536-well black wall/clear bottom plates using a Multidrop Combi (ThermoFisher Scientific, Waltham, MA) dispenser. After the assay plates were incubated at 37 C/5% CO2 for 18 hrs, 23 nL of compounds dissolved in DMSO, positive controls or DMSO only was transferred to the assay plate by a pintool workstation (Kalypsys, San Diego, CA), followed by addition of 1 […] uL of 1.25uM NKH477 (0.25 uM as final concentration) in assay medium using a Flying Reagent Dispenser (Aurora Discovery, San Diego, CA). The plates were incubated at 37 C and 5% CO2 for 3 hrs. Then 1 uL of LiveBLAzer B/G FRET substrate (Invitrogen, Carlsbad, CA) was added to each well using Bioraptr Flying Reagent Dispenser (FRD, Aurora Discovery, San Diego, CA). The plates were incubated at room temperature for 2 h.
Compound,Potency,"activity change, negative = inhibition"
CC(C)(c1ccc(O)cc1)c1ccc(O)cc1,inactive,
CCCCCCCCN(C)C,inactive,
O=C(CCS)OCC(COC(=O)CCS)(COC(=O)CCS)COC(=O)CCS,inactive,
O=C(c1ccc(O)cc1O)c1ccc(O)cc1O,inactive,
N=c1nc(N2CCCCC2)cc(N)n1O,inactive,
COC(OC)C(C)c1ccccc1 (stereo not given),inactive,
CCOC(=O)c1c(C)n(C)c2ccc(O)cc12,inactive,
COc1cc(Cl)ccc1Cl,inactive,
C[C@H]1C[C@@H](O)CC(C)(C)C1,inactive,
CC[C@]12CCCN3CCc4c(n(c5ccccc45)[C@@](O)(C(=O)OC)C1)[C@@H]32,inactive,
C/C=C(\C)C(=O)OC/C=C(\C)CCC=C(C)C,inactive,
CCCCC(O)/C=C(C)/C=C/C=C/C(=O)N1CCCC1=O (stereo not given),inactive,
CC(N)CN (stereo not given),inactive,
NC[C@H]1O[C@H](O[C@H]2[C@H](O)[C@@H](O[C@H]3O[C@H](CO)[C@@H](O)[C@H](N)[C@H]3O)[C@H](N)C[C@@H]2N)[C@H](N)[C@@H](O)[C@@H]1O,,0.145% [at 18.9 µM]
c1ccsc1,inactive,
O=c1n(CCCN2CCN(c3cccc(Cl)c3)CC2)nc2ccccn12,inactive,
CC(C)c1cccc(O)c1,inactive,
Cc1ccc(C=O)cc1,inactive,
CCOCCOCC,inactive,
CCCCCCc1ccc(-c2ccc(C#N)cc2)cc1,inactive,

Compound,Potency,"activity change, negative = inhibition"
CC(O)Cn1cnc2c1c(=O)n(C)c(=O)n2C (stereo not given),inactive,
NC(=O)NC1N=C([O][Al])NC1=O (stereo not given),inactive,
C=C(C)C(=O)OCCNC(C)(C)C,inactive,
CC(=O)Nc1c(I)cc(I)c(C(=O)O)c1I,inactive,
CCCCCCCCCCCCCCCCI,,-14.2% [at 18.9 µM]
CC(=O)/C=C/C1C(C)=CCCC1(C)C (stereo not given),inactive,
OCc1ccccc1O,inactive,
COc1ccc(C)cc1,inactive,
CCCCCCCCSCC,inactive,
CCC(=O)OC,inactive,
C1CCC2OC2C1 (stereo not given),inactive,
Oc1ccccc1O,inactive,
CC(C)CCCO,inactive,
CC(=O)OCc1ccco1,inactive,
Cc1ccc(C(=O)C(=O)O)cc1C,inactive,
OC[C@H]1O[C@H](O[C@H]2O[C@H](CO)[C@@H](O)[C@H](O)[C@H]2O)[C@H](O)[C@@H](O)[C@@H]1O,inactive,
FC(F)(F)/C(=N\OCC1OCCO1)c1ccc(Cl)cc1,inactive,
CC(C)(CCC(=O)O)C(=O)O,inactive,
O=C(O)c1cc(=O)c2c(OCC(O)COc3cccc4oc(C(=O)O)cc(=O)c34)cccc2o1,inactive,
O=S(=O)(O)c1cc(O)c(O)c(S(=O)(=O)O)c1,inactive,
